# Compound activity deposited in PubChem BioAssay by National Center for Advancing Translational Sciences (NCATS).
# ALOX12 inh = blocks human arachidonate 12S-lipoxygenase | P18054 | AID 1671190 | purified 12hLO, xylenol orange hydroperoxide absorbance | Potency, µM (top dose mostly 108 µM), most hits filed as inhibitors | actives 1.1% (n = 580,000)
#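 Purified human 12hLO (150 nM final) in 25 mM Hepes, 0.01% Triton X-100, pH 7.0 was preincubated 15 min at room temperature with compound. Then 40 uM arachidonic acid was added, 30 min. Hydroperoxide was read by Fe-XO absorbance ratio 573/405 nm.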
# PLK1 PBD block = PLK1 (human) polo-box domain binding inhibition; P53350; Plk1 PBD binding of FITC phosphopeptide, fluorescence polarization; Potency, µM, hits mostly inhibitors; actives 2.8% (n = 360,000); AID 720504; also: series mostly up to about 57 µM; nearly all actives have a fitted effect of over 65% in size
# Target sequence (P53350 whole entry, looked up, the tested form may be a part): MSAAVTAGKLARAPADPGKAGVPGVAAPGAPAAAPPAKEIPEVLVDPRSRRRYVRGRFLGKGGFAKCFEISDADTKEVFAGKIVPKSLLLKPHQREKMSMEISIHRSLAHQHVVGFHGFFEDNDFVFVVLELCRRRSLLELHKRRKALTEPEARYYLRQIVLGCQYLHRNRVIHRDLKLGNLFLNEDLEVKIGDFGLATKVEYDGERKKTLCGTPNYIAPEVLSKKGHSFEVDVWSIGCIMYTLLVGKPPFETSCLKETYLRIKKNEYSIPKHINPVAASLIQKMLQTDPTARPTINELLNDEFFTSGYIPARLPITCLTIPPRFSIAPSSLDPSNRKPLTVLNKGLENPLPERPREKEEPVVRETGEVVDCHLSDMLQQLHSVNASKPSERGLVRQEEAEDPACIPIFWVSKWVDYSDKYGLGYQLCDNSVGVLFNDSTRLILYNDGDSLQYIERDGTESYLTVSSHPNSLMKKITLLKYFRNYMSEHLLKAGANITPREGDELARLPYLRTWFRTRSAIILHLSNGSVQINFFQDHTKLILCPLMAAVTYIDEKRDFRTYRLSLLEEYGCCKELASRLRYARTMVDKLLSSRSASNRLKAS
# VDR inh = inhibitors of human vitamin D receptor | VDR-SRC2-3 peptide fluorescence polarization, 2 h | Potency, µM, actives largely listed as inhibitors | actives 0.93% (n = 400,000) | AID 504847
#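 VDR–SRC2-3 interaction, FP format. Cmpds 23 nl via pintool, brief spin, 2 h ambient incubation.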
# Sfp inh = Sfp phosphopantetheinyl transferase inhibition | Q9F4F7 | Biochemical Sfp PPTase activity, qHTS | Potency, µM, hits mostly inhibitors | actives 3.5% (n = 310,000) | AID 1490;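 also: the enzyme is Sfp with the accession as filed and its product quenches rhodamine fluorescence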
#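 After 15 min at room temperature with compound, 15 nM Sfp received 5 uM rhodamine-CoA plus 12.5 uM BHQ-2-ybbR (50 mM Hepes pH 7.6, 10 mM MgCl2). Rate came from the fluorescence difference over 30 min, ex 525/em 598 nm.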
# Numbers stand for hits; i = inactive; ? = inconclusive; nt = not tested or not shown; ! = not confirmed by another sample; [ ] = another dose, or the depositor's remark. Shown are actives, neighbours in structure and some others; about 4.2% of the full set was active somewhere. Calls follow the shape of the dose curve; as a rule, active = well fitted curve in the direction sought with a large enough effect; inconclusive = small, poorly fitted or top-dose-only effect, or another doubt; inactive = no such curve, though single readings can be large; an effect the other way counts as inactive or inconclusive.
SMILES,ALOX12 inh,PLK1 PBD block,VDR inh,Sfp inh
Cc1ccc(S(=O)(=O)c2nc(N3CCOCC3)sc2Cl)cc1,i,i,i,50µM
CCOC(=O)c1ccc(S(=O)(=O)N2CCC(C(=O)OCC)CC2)cc1,i,i,i,i
Fc1ccc(-c2noc3ncnc(NC4CCCCC4)c23)cc1,i,nt,i,nt
CCOC(=O)c1c(NC(=O)c2ccccc2C)sc2c1CCCC2,i,nt,79µM,nt
Cc1ccc(-n2[nH]c(C)c(C=Nc3cc(C)ccn3)c2=O)cc1,?,i,i,i
CC1=C(NC(=O)c2ccccc2)C(c2c[nH]c3ccccc23)n2ncnc2N1 (stereo not given),i,nt,nt,nt
c1ccc(-c2nnc3n2CCN(Cc2cn(-c4ccccc4)nn2)CC3)cc1,i,nt,nt,nt
COc1ccccc1NC(=O)NNC(=O)CN1C(=O)COc2ccccc21,i,i,i,i
CC(C)(C)Nc1c(-c2ccc(O)cc2)nc2ccc(Cl)cn12,i,i,i,63µM
CC1CCCC(C)N1C(=O)COC(=O)CSc1ccc([N+](=O)[O-])cc1 (stereo not given),i,19µM,i,nt
CC(C)n1c2ccccc2c2cc([N+](=O)[O-])ccc21,i,i,i,i
C/C(=N/Nc1ccc(S(N)(=O)=O)cc1[N+](=O)[O-])c1ccccc1,i,nt,nt,nt
COc1ccc2cc3c(N)nn(C(=O)c4ccc(OC)c(OC)c4)c3nc2c1,i,nt,i,nt
O=C(Nc1cc(-c2ccccc2)sc1C(=O)O)c1cccc(F)c1,?,29.9µM,i,i
CCC(C)NC(=O)CCC(=O)Nc1ccc2nc(N3CC(C)CC(C)C3)cc(C)c2c1 (stereo not given),i,i,i,i
CCC(Sc1nc(N)c(NC(=O)c2ccc(Br)o2)c(=O)[nH]1)C(=O)O (stereo not given),i,i,i,i
CCOC(=O)N1CCN(C(=O)C2CCCN(Cc3nc(-c4ccc(Cl)cc4)oc3C)C2)CC1 (stereo not given),i,i,i,i
Oc1c(C(c2ccccc2)N2CCCCC2)sc2ncnn12 (stereo not given),i,i,i,i
C[C@H](CO)N1C[C@H](C)[C@H](CN(C)C(=O)Nc2cccc3ccccc23)OCc2cnnn2CCCC1=O,i,i,nt,nt
O=C1CCNc2cc3ccccc3cc21,nt,21.2µM,?,i
Nc1ccccc1C(=O)NCCCN1CCOCC1,i,i,i,i
CC(C(=O)Nc1ccc(F)cc1Cl)N1CCN(c2ccc(O)cc2)CC1 (stereo not given),39.8µM,nt,nt,nt
CCNC(=O)[C@@H]1C[C@H](NC(=O)c2ccccc2)CN1Cc1scnc1C,i,nt,nt,nt
O=C(O)c1ccc(C(=O)Nc2ccc(F)cc2)cc1,i,i,i,nt
O=C(CSc1ncc(-c2ccc(F)cc2)[nH]1)NCc1ccco1,i,i,i,i
SMILES,ALOX12 inh,PLK1 PBD block,VDR inh,Sfp inh
COC(=O)c1c(NC(=O)Cn2nc(C(F)F)cc2C(F)F)sc(C)c1C,?,15µM,i,56µM
Cc1ccc(/C=N/Nc2ccc(F)cc2F)s1,i,i,i,i
S=C(Nc1ccc2nccnc2c1)N1CCOCC1,?,i,i,35.5µM
Cc1n[nH]c(=S)n1/N=C/c1cccc(OCc2ccccc2)c1,?,i,i,?
CN(C)CCNC(=O)C1CCN(c2nc3ccccc3[nH]2)CC1,i,nt,i,nt
Cc1ccc2sc(N(CCCN(C)C)C(=O)CCS(=O)(=O)c3ccccc3)nc2c1C,i,?,i,?
C=CCSC1=C(C#N)C(c2ccc(OCC)cc2)CC(=O)N1 (stereo not given),?,i,?,79µM
C=CCCCCCCCCC(=O)Nc1ncccn1,i,11.9µM,?,i
CCCCC1CCC(C(=O)OC(C)C(=O)Nc2ccc(NC(C)=O)cc2)CC1 (stereo not given),40µM,i,i,i
Cc1oc(-c2ccc(C(C)C)cc2)nc1CSc1nc2c(=O)[nH]cnc2n1C,i,nt,nt,nt
CCN(CC)S(=O)(=O)c1cc([N+](=O)[O-])ccc1NNC(=O)Nc1ccc(F)cc1,?,i,i,45µM
CCc1cccc(C)c1NC(=O)COC(=O)CNS(=O)(=O)/C=C/c1ccccc1,i,i,i,i
COc1ccc(-c2nn(C)c3sc(C(=O)NCc4ccco4)cc23)cc1OC,i,26.7µM,i,i
Cn1nc(C(=O)OCC(=O)Nc2cc(C(F)(F)F)ccc2Cl)c2ccccc2c1=O,i,nt,nt,nt
O=C(c1ccc(OCCN2CCCCC2)cc1)c1c(-c2ccc(O)cc2)sc2cc(O)ccc12,14µM!,i,i,i
COc1ccccc1NCC(=O)c1ccc(C)c(C)c1,16µM,i,i,i
Cc1nonc1C(=O)N/N=C/c1ccccc1,i,23.8µM,i,i
CCOc1ccc(NC(=S)NC(=O)c2ccco2)cc1,?,i,i,56.2µM
